From PubChem
HT1080 IDH1KD tx: HT-1080 IDH1 knockdown cell toxicity (counter line) | HT-1080 IDH1 knockdown viability, ATP luminescence, 48 h | Potency, µM (series often up to 46.1 µM), for inactives: at the top dose activity, negative = toxicity, hits mostly cytotoxic | 360,000 tested, 2% active | AID 686971;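 also: potency is read from the fitted curve at half-maximal effect; 0% = DMSO wells and -100% = cell-free medium wells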
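Cytotoxicity counter-line: IDH1KD HT-1080, 48 h, CellTiter-Glo. Curves classed by r2, magnitude and activity.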
TDP1 cell CPT: DT40-hTDP1 cell growth loss with CPT; chicken DT40 Tdp1-/-;hTDP1 cells + 20 nM CPT, ATP luminescence, 48 h; Potency, µM (doses to about 46.2 µM), inactives show at the highest dose activity change, negative = growth inhibition, most hits filed as inhibitors; 420,000 tested, 12% active; AID 686979; also: potency is read from the fitted curve at half-maximal effect; nearly all actives have a fitted effect of over 55% in size
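Cell growth measured by CellTiter-Glo luminescence after a minimum 48 h, 37 C compound exposure with 20 nM CPT in Tdp1-knockout DT40 cells stably expressing hTDP1, seeded 400/well; qHTS titration format.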
HT1080NT lethal: kills 2HG-producing HT-1080-NT fibrosarcoma cells. HT-1080-NT fibrosarcoma viability, CellTiter-Glo ATP luminescence, 48 h. Potency, µM (series often up to 46.1 µM), for inactives: top-dose activity, negative = less viability, hits mostly cytotoxic. 360,000 tested, 1.6% active. AID 686970;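 also: NT is the 2HG producing partner of a matched IDH1 knockdown line; potency is read from the fitted curve at half-maximal effect; 0% = DMSO-treated cells and -100% = media-only wells without cells; nearly all actives have a fitted effect of over 55% in size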
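A 48-hour cytotoxicity screen used HT-1080-NT cells plated 2 hours before compound delivery. ATP-based CellTiter-Glo luminescence measured viability, normalized to DMSO and no-cell controls.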
TDP1 cell noCPT: qHTS for Inhibitors of human tyrosyl-DNA phosphodiesterase 1 (TDP1): qHTS in cells in absence of CPT | DT40 Tdp1-/- hTDP1 cells, no CPT, ATP luminescence, 48 h | Potency, µM (series often up to 46.2 µM), without a hit: top-dose activity change, negative = growth inhibition, most hits filed as inhibitors | 420,000 tested, 15% active | AID 686978, 2013; also: potency is read from the fitted curve at half-maximal effect; nearly all actives have a fitted effect of over 55% in size
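Compound effects on proliferation are scored in DT40 Tdp1-/-;hTDP1 cells in the absence of CPT. ATP levels (CellTiter-Glo luminescence) are recorded after a ≥48 hr, 37 °C incubation.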
IL1B secr inh: inflammasome signaling inhibition, IL-1 beta readout. 360,000 tested, 4.7% active. THP-1 LPS/ATP IL-1B secretion, AlphaLISA, 16 h; active compounds read low. activity change, % at 57.5 µM. AID 743279; in the data active = activity change below about -50%; inconclusive = mostly about -30% to -49%
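Secreted IL-1B measured by AlphaLISA bead assay after 16 h compound exposure of THP-1 cells; compounds (final up to 57.5 uM) added 1 h before LPS (250 ng/mL) and ATP (1.25 mM) stimulation; lower signal means less secretion.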
Active calls of the source: *; ? = inconclusive; / = not tested or not shown. The list is not random: actives were taken first. Their share in the collection is about 19%. Unless noted, calls follow the shape of the dose curve; as a rule, active = well fitted curve in the direction sought with a large enough effect; inconclusive = small, poorly fitted or top-dose-only effect, or another doubt; inactive = no such curve, though single readings can be large; an effect the other way counts as inactive or inconclusive. Unless noted, % is scaled to controls: 0 for no effect and ±100 for the full control effect.

SMILES	HT1080 IDH1KD tx	TDP1 cell CPT	HT1080NT lethal	TDP1 cell noCPT	IL1B secr inh
COc1ccc(C2CC(=O)c3cnc(NC(=O)c4cccc(OC)c4)nc3C2)cc1 (configuration not stated)	0.6%	?	-1.3%	?	-3.1
C=CCOc1ccc(Cl)cc1-c1noc(-c2csc([C@H]3C[C@H](O)[C@@H](CO)O3)n2)n1	0.0%	?	?	?	0.0
CCOc1ccc2nc(NC(=O)CSCC(=O)Nc3cc(C)on3)sc2c1	-0.6%	3.0%	3.2%	1.1%	4.2
C/C(CC1(O)C(=O)N(Cc2ccccc2)c2ccccc21)=N\O (configuration not stated)	2.8%	8.4%	-2.8%	-2.1%	-5.0
CCN1CCN(c2ncc3c(n2)CCN(Cc2cc(Br)cs2)C3)CC1	/	18.4µM*	/	20.6µM*	/
CCCCN(CC)CCCNC(=O)CS(=O)(=O)Cc1nc(-c2ccc(C)cc2)oc1C	/	?	/	20.6µM*	/
CCN(CC)S(=O)(=O)c1cccc(NC(=O)CN2C(=O)NC3(CCOc4ccccc43)C2=O)c1 (configuration not stated)	-24.9%	16.4µM*	-3.7%	?	7.9
CC(=O)Nc1ccc(Nc2nc(C)nc3c2oc2ccccc23)cc1	-29.0%	?	?	?	19.0
Cn1c(SCc2ccc(Br)cc2)nc2c([nH]c3ccccc32)c1=O	/	-4.9%	/	9.4%	/
CC(C)(C)c1ccc(C(=O)CC(Sc2ccc(Cl)cc2)C(=O)O)cc1 (configuration not stated)	14.6µM*	3.26µM*	11.6µM*	4.11µM*	-96.5*
Cc1sc(NC(=O)CN(CCc2ccccc2)C(=O)C2CC2)c(C(N)=O)c1C	9.8%	?	5.2%	?	7.6
O=C(O)/C=C\C(=O)Nc1ccccc1C(=O)N1CCC(O)(c2ccc(Cl)cc2)CC1	15.4%	?	22.1%	?	-7.9
COc1ccc(/C=N/NC(=O)c2ccncc2)c(OC)c1	13.8%	7.3%	-0.6%	8.2%	30.4
O=C(NCc1ccccc1Cl)C(=O)NCC(c1cccs1)S(=O)(=O)c1cccs1 (configuration not stated)	/	?	/	18.4µM*	/
O=C(c1cc(C(=O)N2CCCC2)cc([N+](=O)[O-])c1)N1CCCC1	0.9%	2.6%	0.1%	7.2%	4.6
CCOc1cc(NC(=S)NCC(C)C)c(OCC)cc1NC(=O)c1ccco1	-3.7%	14.6µM*	1.9%	?	-16.3
CN(C)c1ccc(-c2nnn(CC(=O)N3c4ccccc4CCc4ccccc43)n2)cc1	2.4%	?	14.0%	16.4µM*	-1.9
N#Cc1ccc(CSc2ccc(S(=O)(=O)N3CCCCCC3)cn2)cc1	-20.2%	?	-4.4%	29.1µM*	-4.7
COc1ccc(-c2cc(=O)oc3cc(OCC(C)=O)ccc23)cc1	1.0%	-24.3%	0.6%	-24.1%	-0.8
CSCCC(NC(=O)COc1ccccc1)C(=O)N1CCCC(C(F)(F)F)C1 (configuration not stated)	1.9%	-27.4%	4.7%	-25.4%	7.2
CCOC(=O)c1csc(NC(=O)CC2CCCC2)n1	-14.6%	-10.6%	-8.7%	-14.8%	27.0
Cc1sc(=NC(=O)c2ccco2)n(C)c1-c1ccc(Cl)cc1	-0.9%	11.6µM*	-2.2%	11.6µM*	-16.1
CCOC(=O)/C=C/C(=O)Nc1ccc(S(=O)(=O)Nc2nccs2)cc1	5.5%	13.2%	20.3%	-6.5%	3.7
CC1=C(c2ccc(Cl)cc2)S(=O)(=O)N=C1N1CCN(c2cccc(C(F)(F)F)c2)CC1	/	8.2µM*	/	20.6µM*	/
COCc1cccc(-c2csc(C(C)(NC(C)=O)c3ccccc3)n2)c1 (configuration not stated)	0.0%	23.1µM*	4.8%	18.4µM*	-8.5
Cc1ccc(Cl)cc1N1CCN(C(=O)C2CCN(S(=O)(=O)c3cnc[nH]3)CC2)CC1	15.0%	?	10.9%	?	-4.0
